In PubChem BioAssay (EPA / NIEHS):
“And” between values parts separate entries of the source, which are not always exact repeats. Identical values can stand only once. Where a structure was tested more than once in an assay, its records may differ in their call. The source made the active and inactive calls. Rule for the calls: active = hit-call score of the fitted dose curve at least 0.9, where 1 is the maximum; inactive = score below 0.9.

Key:
[1] = read-out: Matrix Metallopeptidase 1 (MMP1), MMP1 (gene 4312); assay: BSK_hDFCGF_MMP1: BioMAP Diversity Plus: hDFCGF Assay for Matrix Metallopeptidase 1 (MMP1) Biomarker Activity (AID 2283064); details: primary human foreskin fibroblasts; actives raise or lower the signal
Procedure, shortened: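 Human foreskin fibroblasts exposed to chemical for 24 h; MMP1 detected by ELISA, with DMSO as baseline for bidirectional fitting.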

[2] = read-out: Intercellular Adhesion Molecule 1 (ICAM1), ICAM1 (gene 3383); assay: BSK_KF3CT_ICAM1: BioMAP Diversity Plus: KF3CT Assay for Intercellular Adhesion Molecule 1 (ICAM1) Biomarker Activity (AID 2283067); details: primary human keratinocytes with fibroblasts; actives raise or lower the signal
Procedure, shortened: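 Human keratinocyte plus foreskin fibroblast primary co-culture was exposed to chemical for 24 h. ICAM-1 was then quantified by ELISA, and the data were fit bidirectionally against DMSO as the negative control and baseline.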

[3] = read-out: Interferon-gamma inducible Protein 10 (IP10), CXCL10 (gene 3627); assay: BSK_KF3CT_IP10: BioMAP Diversity Plus: KF3CT Assay for Interferon-gamma inducible Protein 10 (IP10) Biomarker Activity (AID 2283068); details: primary human keratinocytes with fibroblasts; actives raise or lower the signal
Procedure, shortened: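 Signal is secreted/surface IP-10 by ELISA in a human primary skin co-culture of keratinocytes and foreskin fibroblasts, taken 24 h post-dosing; DMSO served as negative control.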

[4] = BSK_KF3CT_SRB: Viability Assessment in the BioMAP Diversity Plus: KF3CT Assay (AID 2283069); details: primary human keratinocytes with fibroblasts;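 note: read 24 h after compound addition; fitted for both signal gain and loss against DMSO baseline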
Procedure, shortened: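 Overt cytotoxicity is assessed as total protein by sulforhodamine B staining in parallel human skin co-cultures at 24 h after dosing. DMSO serves as negative control and baseline.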

[5] = read-out: Interleukin-1 alpha (IL1a), IL1A (gene 3552); assay: BSK_KF3CT_IL1a: BioMAP Diversity Plus: KF3CT Assay for Interleukin-1 alpha (IL1a) Biomarker Activity (AID 2283070); details: primary human keratinocytes with fibroblasts; actives raise or lower the signal
Procedure, shortened: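 Readout is IL-1a level by ELISA, compared bidirectionally with DMSO as baseline. Cells: human keratinocytes co-cultured with foreskin fibroblasts, harvested 24 h post-dose.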

[6] = read-out: TIMP metallopeptidase inhibitor 2 (TIMP2), TIMP2 (gene 7077); assay: BSK_KF3CT_TIMP2: BioMAP Diversity Plus: KF3CT Assay for TIMP metallopeptidase inhibitor 2 (TIMP2) Biomarker Activity (AID 2283071); details: primary human keratinocytes with fibroblasts; actives raise or lower the signal
Procedure, shortened: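 ELISA readout of TIMP-2 in keratinocyte plus foreskin fibroblast co-cultures (human skin primary cells), 24 h post-dose. Gain or loss of signal fitted relative to DMSO.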

[7] = read-out: Transforming growth factor beta 1 (TGFb1), TGFB1 (gene 7040); assay: BSK_KF3CT_TGFb1: BioMAP Diversity Plus: KF3CT Assay for Transforming growth factor beta 1 (TGFb1) Biomarker Activity (AID 2283072); details: primary human keratinocytes with fibroblasts; actives raise or lower the signal
Procedure, shortened: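 Read-out: ELISA for TGF-b1 in keratinocyte/foreskin fibroblast human skin co-culture, 24 h after dosing; bidirectional curve fit vs DMSO baseline; gain or loss of signal scored.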

[8] = read-out: C-C motif chemokine 2 (Homo sapiens) (UniProt P13500); assay: BSK_KF3CT_MCP1: BioMAP Diversity Plus: KF3CT Assay for Monocyte Chemoattractant Protein 1 (MCP1/CCL2) Biomarker Activity (AID 2283073); details: primary human keratinocytes with fibroblasts; actives raise or lower the signal
Procedure, shortened: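 Human keratinocyte plus foreskin fibroblast primary co-culture exposed to chemical for 24 h. MCP-1 levels measured by ELISA. Bidirectional curve fitting relative to DMSO negative control as baseline.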

[9] = read-out: Matrix Metallopeptidase 9 (MMP9), MMP9 (gene 4318); assay: BSK_KF3CT_MMP9: BioMAP Diversity Plus: KF3CT Assay for Matrix Metallopeptidase 9 (MMP9) Biomarker Activity (AID 2283074); details: primary human keratinocytes with fibroblasts; actives raise or lower the signal;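 for AC50: MMP9 protein level quantified by ELISA in the co-culture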
Procedure, shortened: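 Values come from bidirectional fitting relative to DMSO of MMP-9 levels, which were measured by ELISA. Measurements were taken 24 h after chemical dosing of a keratinocyte and foreskin fibroblast co-culture.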

[10] = read-out: urokinase plasminogen activator (uPA), PLAU (gene 5328); assay: BSK_KF3CT_uPA: BioMAP Diversity Plus: KF3CT Assay for urokinase plasminogen activator (uPA) Biomarker Activity (AID 2283075); details: primary human keratinocytes with fibroblasts; actives raise or lower the signal
Procedure, shortened: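 Values derive from bidirectional fitting against DMSO controls. Keratinocyte/foreskin fibroblast co-cultures received chemical; 24 h later uPA was detected by ELISA, with SRB total-protein staining in parallel wells for overt cytotoxicity.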

S=C(NC1CCCCC1)NC1CCCCC1
outcome [1]: inactive
outcome [2]: inactive
outcome [3]: inactive
outcome [4]: inactive
outcome [5]: inactive
outcome [6]: inactive
outcome [7]: inactive
outcome [8]: inactive
outcome [9]: inactive
outcome [10]: inactive

C=C[Si](OC(C)=O)(OC(C)=O)OC(C)=O
outcome [1]: inactive
outcome [2]: inactive
outcome [3]: inactive
outcome [4]: inactive
outcome [5]: inactive
outcome [6]: inactive
outcome [8]: inactive
outcome [9]: inactive
outcome [10]: inactive

C=CC=CC=CCCCCC
outcome [1]: inactive
outcome [2]: inactive
outcome [3]: inactive
outcome [4]: inactive
outcome [5]: inactive
outcome [6]: inactive
outcome [7]: inactive
outcome [8]: inactive
outcome [9]: inactive
outcome [10]: inactive

O=C1CCCN1CCO
outcome [1]: inactive
outcome [2]: inactive
outcome [3]: inactive
outcome [4]: inactive
outcome [5]: inactive
outcome [6]: inactive
outcome [8]: inactive
outcome [9]: inactive
outcome [10]: inactive

CCCCCCCCc1ccc(Nc2ccc(CCCCCCCC)cc2)cc1
outcome [1]: inactive
outcome [2]: inactive
outcome [3]: inactive
outcome [4]: inactive
outcome [5]: inactive
outcome [6]: inactive
outcome [7]: inactive
outcome [8]: inactive
outcome [9]: inactive
outcome [10]: inactive

c1ccc(-c2ccccn2)nc1
outcome [1]: inactive
outcome [2]: inactive
outcome [3]: inactive
outcome [4]: inactive
outcome [5]: inactive
outcome [6]: inactive
outcome [7]: inactive
outcome [8]: inactive
outcome [9]: inactive
outcome [10]: inactive

CCCCC(CC)COC(=O)c1ccccc1O (stereo unspecified)
AC50 [1]: 17.8 µM (active)
outcome [2]: inactive
outcome [3]: inactive
outcome [4]: inactive
outcome [5]: inactive
outcome [6]: inactive
outcome [7]: inactive
outcome [8]: inactive
outcome [9]: inactive
outcome [10]: inactive

c1ccc2c(c1)ccc1ncccc12
outcome [1]: inactive
outcome [2]: inactive
outcome [3]: inactive
outcome [4]: inactive
AC50 [5]: 8.26 µM (active)
outcome [6]: inactive
outcome [7]: inactive
outcome [8]: inactive
AC50 [9]: 20 µM (active)
outcome [10]: inactive

O=Nc1ccc(O)cc1
outcome [1]: inactive
outcome [2]: inactive
outcome [3]: inactive
outcome [4]: inactive
outcome [5]: inactive
outcome [6]: inactive
outcome [7]: inactive
outcome [8]: inactive
outcome [9]: inactive
outcome [10]: inactive

C/C=C\C/C=C/CCCCCCCCOC(C)=O
AC50 [1]: 32.9 µM (active)
AC50 [2]: 24.6 µM (active)
AC50 [3]: 39.4 µM (active)
outcome [4]: inactive
AC50 [5]: 26.3 µM (active)
AC50 [6]: 20 µM (active)
AC50 [7]: 10.8 µM (active)
AC50 [8]: 20 µM (active)
AC50 [9]: 29.5 µM (active)
outcome [10]: inactive

CCO[Si](CCCN=C=O)(OCC)OCC
outcome [1]: inactive
outcome [2]: inactive
outcome [3]: inactive
outcome [4]: inactive
outcome [5]: inactive
outcome [6]: inactive
outcome [7]: inactive
outcome [8]: inactive
outcome [9]: inactive
outcome [10]: inactive

c1ccc2c(c1)ccc1cc3c(ccc4ccccc43)cc12
outcome [1]: inactive
outcome [2]: inactive
outcome [3]: inactive
outcome [4]: inactive
outcome [5]: inactive
AC50 [6]: 3.59 µM (active)
outcome [6]: inactive
outcome [7]: inactive
outcome [8]: inactive
outcome [9]: inactive
outcome [10]: inactive

CCCCCCCCCCCCCCCC[N+](C)(C)CC
AC50 [1]: 4.94 µM (active)
AC50 [2]: 4.6 µM (active)
AC50 [3]: 2.96 µM (active)
AC50 [4]: 5.14 µM (active)
AC50 [5]: 3.23 µM (active)
AC50 [6]: 2.15 µM (active)
AC50 [7]: 7.9 µM (active)
AC50 [8]: 6.3 µM (active)
AC50 [9]: 1.68 µM (active)
AC50 [10]: 7.22 µM (active)

O=C(c1ccc(O)cc1)c1ccc(O)cc1O
AC50 [1]: 6.99 µM (active) and 20 µM (active)
outcome [2]: inactive
outcome [3]: inactive
outcome [4]: inactive
outcome [5]: inactive
outcome [6]: inactive
outcome [8]: inactive
AC50 [9]: 18.4 µM (active) and 11.2 µM (active)
outcome [10]: inactive

Nc1ccc(N)c(Cl)c1
AC50 [1]: 34.5 µM (active) and 33 µM (active)
outcome [2]: inactive
outcome [3]: inactive
outcome [4]: inactive
AC50 [5]: 8.84 µM (active) and 11.4 µM (active)
outcome [6]: inactive
outcome [8]: inactive
AC50 [9]: 20 µM (active) and 18.3 µM (active)
outcome [10]: inactive

CCOc1nc(F)cc2nc(S(=O)(=O)Nc3c(Cl)cccc3C(=O)OC)nn12
outcome [1]: inactive
outcome [2]: inactive
outcome [3]: inactive
outcome [4]: inactive
outcome [5]: inactive
outcome [6]: inactive
outcome [7]: inactive
outcome [8]: inactive
outcome [9]: inactive
outcome [10]: inactive

CCO[Si](C)(OCC)OCC
outcome [1]: inactive
outcome [2]: inactive
outcome [3]: inactive
outcome [4]: inactive
outcome [5]: inactive
outcome [6]: inactive
outcome [8]: inactive
outcome [9]: inactive
outcome [10]: inactive

C=CCOc1c(Br)cc(Br)cc1Br
AC50 [1]: 30.3 µM (active)
AC50 [2]: 30.7 µM (active)
AC50 [3]: 38.9 µM (active)
AC50 [4]: 27.8 µM (active)
AC50 [5]: 20 µM (active)
AC50 [6]: 11.4 µM (active)
AC50 [7]: 9.26 µM (active)
AC50 [8]: 12.2 µM (active)
AC50 [9]: 20 µM (active)
AC50 [10]: 28.6 µM (active)
